The source of these data is ChEMBL document CHEMBL1157539, “Thousands of chemical starting points for antimalarial lead identification” (Nature, 2010).

The structures appear in SMILES notation.

For one assay, the system named is Plasmodium falciparum. In words: GSK_TCMDC: Inhibition of Plasmodium falciparum 3D7 in whole red blood cells, using parasite LDH activity as an index of growth. Test compounds present at 2uM. Type of assay: functional.
The molecule `COc1ccc(NC(=O)Nc2ccc(-c3ccccc3)cc2Cl)cc1N1CCN(C)CC1` had an Inhibition of 90%.

As to `CC(C)COc1ccc(Cl)cc1Cc1ccc(-c2nc3ccc(F)c(F)c3[nH]2)o1`, the Inhibition is 94%.

`Cl.c1cc(CNC2Cc3ccccc3C2)cc(-c2cnc(N3CCNCC3)nc2)c1` gave an Inhibition of 93%. Still for that read-out and setting: for `Cc1ccc(NC(=O)c2ccc(CN3CCCN(Cc4cccc(O)c4)CC3)cc2)cc1.O=C(O)C(F)(F)F` the value was 90%; for `COc1cc2c(cc1OC)-c1cc(=Nc3c(C)cc(C)cc3C)n(C)c(=O)n1CC2.Cl`, 92%. The same measure, in the same setting: for `C=C(C)CSc1nc2c(c(=O)n1CCc1ccccc1)C1(CCCC1)Cc1ccccc1-2` the value was 100%.

Take `CN(C)S(=O)(=O)c1ccc(Nc2nc(NCCC3C=NC=N3)nc3cc[nH]c(=O)c23)cc1` (stereo not drawn): the Inhibition stood at 96%. The same measure, in the same setting: to `CN(C)c1ccc(CN2CCC(NC(=O)c3ccc(-c4ccc(N(C)C)cc4)s3)CC2)cc1.O=C(O)C(F)(F)F` belongs 93%; to `CCOc1ccc(-c2nonc2NC(=O)c2ccccc2F)cc1OCC`, 90%. Still for that read-out and setting: for `O=C(Nc1ccc(F)cc1)c1nc2ccccc2nc1Cl` the value was 80%; for `Cc1ccccc1C1CCN(c2ncc(C(=O)NC3CC3)cc2Cl)CC1.O=C(O)C(F)(F)F`, 96%; for `CCOC(=O)c1c(-c2ccccc2)nc2c(sc3ccccc32)c1O`, 97%. Still for that read-out and setting: to `O=C(Nc1ccc2ccccc2c1)N(CCCn1ccnc1)Cc1csc(-c2ccc(CNCc3ccccc3)cc2)n1.O=C(O)C(F)(F)F` belongs 99%.

In the next assay the test system is Plasmodium falciparum. In words: GSK_TCMDC: Inhibition of Plasmodium falciparum Dd2 in whole red blood cells, using parasite LDH activity as an index of growth. Test compounds present at 2uM. The class given is functional.
Molecule `Cl.FC(F)(F)c1cc(Nc2ccc(Oc3ccccc3)cc2)c2cc(-c3ccncc3)ccc2n1` returned an Inhibition of 70%. The molecule `NCCC(=O)Nc1ccc(-c2cnc3[nH]cc(-c4ccc(C(=O)O)cc4)c3c2)cn1.O=C(O)C(F)(F)F` had an Inhibition of 67%.

Molecule `O=C(NC1CCCC1)c1ccc(N2CCC(NCc3cccc(C(F)(F)F)c3)CC2)cc1` came in with an Inhibition of 75%.

`COc1ccc(-c2ccc(NC(=O)c3cccc(C#N)c3)cc2)cc1CN1CCNCC1.O=C(O)C(F)(F)F` returned an Inhibition of 47%.

Regarding `O=C(CCN1C(=O)c2ccccc2C1=O)N1CCN(CC=Cc2ccccc2)CC1`, the Inhibition is 3%. The same measure, in the same setting: to `O=C(N[C@H]1CCN(CCc2ccc(O[C@H]3CCNC3)c(Br)c2)C1)c1ccc(Cl)c(Cl)c1.O=C(O)C(F)(F)F` belongs 0%; to `O=C(Nc1ccc(OC2CCN(Cc3ccsc3)C2)c(Cl)c1)c1ccsc1.O=C(O)C(F)(F)F` (stereo not drawn), 70%; to `Cc1ccc(S(=O)(=O)NC2CCN(CCNC(=O)Nc3cc(C)nc4ccccc34)C2)cc1` (stereo not drawn), 42%.

The molecule `c1ccc2c3c(ccc2c1)Sc1c(ccc2ccccc12)N3` gave an Inhibition of 31%.

Take `COc1cc2nc(NCCc3cccc(Cl)c3)nc(NCc3ccccc3)c2cc1OC`: the Inhibition stood at 100%. With `Cc1nc2nc(N)nc(N)c2c(C)c1Cc1cccc(C(N)=O)c1.Cl`, the Inhibition is 0%. On the same count and under the same terms, to `Cc1ccc(/C=C/C(=O)NCCCCCN2CCN(C(=O)Nc3ccc(Cl)c(C(F)(F)F)c3)CC2)cc1` belongs 0%; to `Cn1nccc1C(=O)NCCNCc1ccc(-c2ccc(-c3nc4cc(C(F)(F)F)ccc4[nH]3)s2)cc1.O=C(O)C(F)(F)F`, 99%; to `Cc1ccc(C(=O)Nc2cccc([N+](=O)[O-])c2)cc1S(=O)(=O)N1CC(C)CC(C)C1` (stereo not drawn), 42%. On the same count and under the same terms, to `Cc1cc(O)c2c(c1)OC(C)(C)C=C2C1=CCN(Cc2ccccc2)CC1` belongs 1%; to `CN(C)CCOC(=O)C1(O)CCC2CC1C2(C)C.Cl` (stereo not drawn), 0%; to `COc1cccc(C(=O)N2CCOC(CCN3CCC(c4ccccc4)CC3)(c3ccc(Cl)c(Cl)c3)C2)c1` (stereo not drawn), 63%. On the same count and under the same terms, to `CC(=O)Nc1ccc(CNCCc2ccc(NC(=O)c3cc(Cl)cc(Cl)c3)cc2)cc1` belongs 31%; to `Nc1ccnc(N2CCC(CCOc3cc(C(F)(F)F)nc4c(C(F)(F)F)cccc34)CC2)c1`, 17%. `CNc1ccc(CNCc2ccc(-c3ccc(-c4nc5cc(C(F)(F)F)ccc5[nH]4)cc3)cc2)cc1.O=C(O)C(F)(F)F`: the Inhibition was 98%.

Regarding `Cc1ccc2sc(N3CCN(C(=O)c4ccc([N+](=O)[O-])o4)CC3)nc2c1C`, the Inhibition was found to be 86%. On the same count and under the same terms, to `N#Cc1cccc(NC(=O)c2cccc(S(=O)(=O)NC3CCN(CC4CCCCC4)C3)c2)c1.O=C(O)C(F)(F)F` (stereo not drawn) belongs 27%. Same read-out and setting: for `Cc1cc(CNCCCCCCNCc2ccc(Cl)cc2)ccc1O` the value was 0%; for `Cc1ccccc1Nc1nc(NCCCO)c2ccccc2n1.Cl`, 50%; for `CC[C@@]1(O)C(=O)OCc2c1cc1n(c2=O)Cc2c-1nc1cc3c(cc1c2CN1CCN(C)CC1)OCCO3.Cl`, 97%. Same read-out and setting: to `Cl.O=c1cc(NCCCNCc2ccc(Cl)c(Cl)c2)[nH]c2ccc(Cl)cc12` belongs 54%; to `Fc1ccc2[nH]c(-c3cccc(-c4ccc(CN5CCCCC5)cc4)c3)nc2c1.O=C(O)C(F)(F)F`, 97%; to `COc1ccc(NC(=O)Nc2ccc(-c3ccccc3)cc2Cl)cc1N1CCN(C)CC1`, 30%. In turn, `CC(C)COc1ccc(Cl)cc1Cc1ccc(-c2nc3ccc(F)c(F)c3[nH]2)o1` registered an Inhibition of 85%. Same read-out and setting: to `Cl.c1cc(CNC2Cc3ccccc3C2)cc(-c2cnc(N3CCNCC3)nc2)c1` belongs 65%; to `Cc1ccc(NC(=O)c2ccc(CN3CCCN(Cc4cccc(O)c4)CC3)cc2)cc1.O=C(O)C(F)(F)F`, 31%; to `COc1cc2c(cc1OC)-c1cc(=Nc3c(C)cc(C)cc3C)n(C)c(=O)n1CC2.Cl`, 29%. For the molecule `C=C(C)CSc1nc2c(c(=O)n1CCc1ccccc1)C1(CCCC1)Cc1ccccc1-2`, the Inhibition came to 80%. On the same count and under the same terms, to `CN(C)S(=O)(=O)c1ccc(Nc2nc(NCCC3C=NC=N3)nc3cc[nH]c(=O)c23)cc1` (stereo not drawn) belongs 63%; to `CN(C)c1ccc(CN2CCC(NC(=O)c3ccc(-c4ccc(N(C)C)cc4)s3)CC2)cc1.O=C(O)C(F)(F)F`, 21%; to `CCOc1ccc(-c2nonc2NC(=O)c2ccccc2F)cc1OCC`, 100%. Still for that read-out and setting: for `O=C(Nc1ccc(F)cc1)c1nc2ccccc2nc1Cl` the value was 62%; for `Cc1ccccc1C1CCN(c2ncc(C(=O)NC3CC3)cc2Cl)CC1.O=C(O)C(F)(F)F`, 96%.

`CCOC(=O)c1c(-c2ccccc2)nc2c(sc3ccccc32)c1O` returned an Inhibition of 65%. On the same count and under the same terms, to `O=C(Nc1ccc2ccccc2c1)N(CCCn1ccnc1)Cc1csc(-c2ccc(CNCc3ccccc3)cc2)n1.O=C(O)C(F)(F)F` belongs 53%.

As a reminder, the Inhibition is the percentage by which the read-out fell short of the control. Higher therefore signals a response far below the control.
